{"source": "PubChem BioAssay (NCATS)", "note": "Results filed as inconclusive are left out. The source made the active and inactive calls. Calls follow the shape of the full dose curve. % is scaled to controls: 0 for no effect and ±100 for the full control effect; potency is read from the fitted curve at half-maximal effect.", "data": [{"biological_target": "Atrial natriuretic peptide receptor 1 (Homo sapiens) (UniProt P16066)", "sequence (P16066 whole entry, looked up)": "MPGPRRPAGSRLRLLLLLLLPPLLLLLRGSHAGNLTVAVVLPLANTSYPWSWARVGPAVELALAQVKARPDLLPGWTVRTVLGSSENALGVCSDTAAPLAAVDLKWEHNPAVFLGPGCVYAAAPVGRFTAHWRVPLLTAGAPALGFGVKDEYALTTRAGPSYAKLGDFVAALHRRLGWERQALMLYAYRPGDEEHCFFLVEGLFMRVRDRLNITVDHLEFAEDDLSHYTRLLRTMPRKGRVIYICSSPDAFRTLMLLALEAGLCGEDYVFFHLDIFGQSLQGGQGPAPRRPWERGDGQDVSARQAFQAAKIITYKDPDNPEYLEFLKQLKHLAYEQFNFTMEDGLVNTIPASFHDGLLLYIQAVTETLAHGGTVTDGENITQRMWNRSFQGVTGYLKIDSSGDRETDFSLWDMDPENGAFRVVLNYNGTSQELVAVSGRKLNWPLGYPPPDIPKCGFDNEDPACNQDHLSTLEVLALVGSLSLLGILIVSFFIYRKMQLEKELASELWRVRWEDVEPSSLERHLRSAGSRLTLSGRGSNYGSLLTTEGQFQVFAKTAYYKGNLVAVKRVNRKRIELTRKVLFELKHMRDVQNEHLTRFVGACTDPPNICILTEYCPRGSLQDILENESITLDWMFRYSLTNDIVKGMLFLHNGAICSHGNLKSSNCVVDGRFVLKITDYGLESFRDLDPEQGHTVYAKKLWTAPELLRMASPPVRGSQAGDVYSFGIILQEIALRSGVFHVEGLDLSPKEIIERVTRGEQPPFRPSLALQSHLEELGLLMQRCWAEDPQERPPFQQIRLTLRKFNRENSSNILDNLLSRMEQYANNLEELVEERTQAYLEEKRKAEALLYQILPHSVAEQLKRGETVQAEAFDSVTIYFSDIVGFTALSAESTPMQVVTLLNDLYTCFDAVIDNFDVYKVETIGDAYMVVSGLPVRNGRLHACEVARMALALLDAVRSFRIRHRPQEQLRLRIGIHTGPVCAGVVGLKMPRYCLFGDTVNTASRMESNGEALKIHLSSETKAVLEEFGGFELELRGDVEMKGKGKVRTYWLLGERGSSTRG", "test": "Natriuretic polypeptide receptor (hNpr1) antagonism - Pilot screen (AID 1347049)", "settings": "hNpr1 cells, antagonist mode cGMP read-out; series mostly up to 57.5 µM; activity change, negative = inhibition: at the top concentration", "description": "In order to identify small molecular compounds that inhibit the hNpr1 receptor we developed a high-throughput assay to measure inhibition of the guanylate cyclase activity of the receptor. cGMP production was measured using a circular permutated Firefly luciferase (FLuc) enzyme functionally linked to the cGMP binding domain of human phosphodiesterase 5 (GloSensor technology pGS-40F, (Fan, F. et al. 2008). The cGMP-sensor was expressed in human embryonic kidney 293 (HEK-293) cells and FLuc activity was measured after stimulation with hNrp agonist peptide. hNrp agonists activates the receptor's associated guanylyl cyclase (GC) domain producing cGMP which then binds to the GloSensor resulting in FLuc activation, the enzymatic activity of which can be measured as bioluminescence with addition of luciferin substrate.\nF. Fan, B. F. Binkowski, B. L. Butler, P. F. Stecha, M. K. Lewis, K. V. Wood, Novel genetically encoded biosensors using firefly luciferase. ACS Chem Biol 3, 346-351 (2008).\nThis assay was initially piloted by testing with a small diversity library of compounds with known pharmacological activity.\nPROTOCOL TABLES (as described by Inglese J, Shamu CE and Guy RK. 2007)\nSEQUENCE No. (e.g., 1, 2, 3, etc.); […] (e.g., Cells, Incubation, Reagent, etc.); VALUE and DESCRIPTION.\n1. Cells. Seed 1500 HEK293 cGMP-sensor cells expressing hNpr1 per well in 4uL into Greiner 1536-well white/solid bottom high base, tissue culture-treated plates.\n2. Incubation. Incubate plated cells at 37C in 5% CO2, 95% RH overnight.\n3. Reagent. Add 1uL per well GloSensor reagent from Promega (2% final concentration) or CO2 independent media vehicle control to respective columns of Greiner 1536-well plates.\n4. Incubation. Incubate plated cells at room temperature for 2 h, protect from light.\n5. Compounds. Library compounds and A-71915 control added at 23 nL per well, transferred by Pin Tool.\n6. Incubation. Incubate plated cells for 30 min. at room temperature, protect from light.\n7. Detector. GloSensor baseline pre-read luminescence measured using CCD-based camera (Viewlux).\n8. Compound. Add 1uL of hNppA peptide to 0.1 nM final concentration to stimulate hNpr1 or CO2 independent media as vehicle control.\n9. Incubation. Incubate treated cells at room temperature for 20 min., protect from light.\n10. Detector. GloSensor post-hNppA luminescence measured using CCD-based camera (Viewlux).\nNOTES (numbers refer to Sequence numbers above)\n1. HEK293 cells expressing hNpr1 and GIP/pGS-40F grown to 85-95% confluence (48-72 h) in T175 culture flasks (CO2 independent media supplemented with 10% FBS, 1% Pen/Strep antibiotics and 1 ug/mL puromycin). Trypsinize and harvest cells from T175 culture flasks and filter through 40 um cell strainer. Cells counted with Invitrogen Countess (30,000,000 - 50,000,000 cells/flask). Cells diluted to a final concentration of 375 cells/uL in CO2 independent media and a Millipore multidrop used to dispense 1500 cells per well (4uL/well) into 9 x 1536-well Greiner White/Solid bottom, high base tissue-culture treated (TC) plates and one Aurora 1536-well Black/Clear bottom, low base, TC plate (for visual inspection of cell health throughout the duration of the assay).\n2. Cells incubated overnight at ambient temperature, 24 h. at 37C in 95% RH incubator protected from light, covered with metal lid with gas-exchange holes.\n3. Prepare GloSensor Reagent (Promega): Reconstitute GloSensor luciferase substrate by adding 8.2mL Hepes buffer to 250mg substrate, mix well, protect from light and stored at -80C. Prepare a fresh 12% GloSensor solution in CO2 independent supplemented plating media (see above). Mix well and store at ambient temperature, protected from light. 1uL 12% GloSensor Luciferase Reagent added (2% final concentration) to respective columns of 9 x 1536-well Greiner plate with BioRaptr, 1uL CO2 independent plating media added to respective columns as vehicle control with BioRaptr.\n4. […]", "values": [{"smiles": "CCCN(CCC)[C@@H]1CCc2ccc(O)cc2C1", "activity change, negative = inhibition": "7.83% (inactive)"}, {"smiles": "C=CCN1CC[C@]23CCCCC2[C@H]1Cc1ccc(O)cc13", "note": "(stereo not given in full)", "activity change, negative = inhibition": "-17.6% (inactive)"}, {"smiles": "CCCCc1ccc(C(=O)O)nc1", "activity change, negative = inhibition": "7.7% (inactive)"}, {"smiles": "NC1CCc2cc(O)c(O)cc2C1", "note": "(stereo not given)", "activity change, negative = inhibition": "0.332% (inactive)"}, {"smiles": "NCCc1c[nH]c2ccc(O)cc12", "activity change, negative = inhibition": "7.68% (inactive)"}, {"smiles": "CC1=NN=C(c2ccc(N)cc2)c2cc3c(cc2C1)OCO3", "activity change, negative = inhibition": "4.49% (inactive)"}, {"smiles": "COc1cc(C(O)CN)ccc1O", "note": "(stereo not given)", "activity change, negative = inhibition": "7.26% (inactive)"}, {"smiles": "CCCN1CCC[C@H](c2cccc(O)c2)C1", "activity change, negative = inhibition": "20.8% (inactive)"}, {"smiles": "C[C@]12CCC3C(CC[C@H]4C[C@H](O)CC[C@]34C)C1CC[C@@H]2C(=O)CO", "note": "(stereo not given in full)", "activity change, negative = inhibition": "6.19% (inactive)"}, {"smiles": "CC(Cc1ccc(O)cc1)NCC(O)c1cc(O)cc(O)c1", "note": "(stereo not given)", "activity change, negative = inhibition": "11.9% (inactive)"}, {"smiles": "O=C(O)[C@@H]1CCN1", "activity change, negative = inhibition": "2.05% (inactive)"}, {"smiles": "Clc1cnc(Oc2ccc(Oc3ncc(Cl)cc3Cl)cc2)c(Cl)c1", "activity change, negative = inhibition": "0.0253% (inactive)"}, {"smiles": "CC[C@@H](C(N)=O)N1CCCC1=O", "activity change, negative = inhibition": "5.21% (inactive)"}, {"smiles": "Cn1cnc(CCN)c1", "activity change, negative = inhibition": "-0.628% (inactive)"}, {"smiles": "COC(=O)[C@@H](N)CCCN=C(N)N[N+](=O)[O-]", "activity change, negative = inhibition": "12.2% (inactive)"}, {"smiles": "O=C(O)CC[N+](=O)[O-]", "activity change, negative = inhibition": "12% (inactive)"}, {"smiles": "COc1ccc2c(c[n+](C)c3c4cc5c(cc4ccc23)OCO5)c1OC", "Potency": "16.9 µM (active)"}, {"smiles": "CS(=N)(=O)CC[C@H](N)C(=O)O", "note": "(stereo not given in full)", "activity change, negative = inhibition": "10.1% (inactive)"}, {"smiles": "CC(=O)[C@H]1CCC2C3CC[C@H]4C[C@H](O)CC[C@]4(C)C3CC[C@@]21C", "note": "(stereo not given in full)", "activity change, negative = inhibition": "-0.739% (inactive)"}, {"smiles": "Cc1nccc2c1[nH]c1ccccc12", "activity change, negative = inhibition": "4.92% (inactive)"}, {"smiles": "CN[C@@H]1C[C@@H](c2ccc(Cl)c(Cl)c2)c2ccccc21", "Potency": "0.757 µM (active)"}, {"smiles": "C[C@@H](N)Cc1cnc[nH]1", "activity change, negative = inhibition": "18.8% (inactive)"}, {"smiles": "NC(N)=NOCCC(N)C(=O)O", "note": "(stereo not given)", "activity change, negative = inhibition": "-3.28% (inactive)"}, {"smiles": "O=C(O)Cc1cnc[nH]1", "activity change, negative = inhibition": "15.4% (inactive)"}, {"smiles": "Oc1ccc2c3c1O[C@H]1c4[nH]c5c(c4C[C@@]4(O)[C@@H](C2)N(CC2CC2)CC[C@]314)C[C@@]1(O)[C@H]2Cc3ccc(O)c4c3[C@@]1(CCN2CC1CC1)[C@H]5O4", "activity change, negative = inhibition": "-4.74% (inactive)"}, {"smiles": "C[C@]12N[C@H](Cc3ccccc31)c1ccccc12", "activity change, negative = inhibition": "1.03% (inactive)"}, {"smiles": "O=C(Cc1ccc(Cl)c(Cl)c1)N1CCCCC1CN1CCCC1", "note": "(stereo not given)", "activity change, negative = inhibition": "7.88% (inactive)"}, {"smiles": "c1ccc(CCCN2CCN(CCOC(c3ccccc3)c3ccccc3)CC2)cc1", "activity change, negative = inhibition": "-10% (inactive)"}, {"smiles": "c1ccc(C2(c3ccccc3)CC2C2=NCCN2)cc1", "note": "(stereo not given)", "activity change, negative = inhibition": "-1.67% (inactive)"}, {"smiles": "NC(CP(=O)(O)O)C(=O)O", "note": "(stereo not given)", "activity change, negative = inhibition": "4.13% (inactive)"}, {"smiles": "C[C@@H]1O[C@H](C[N+](C)(C)C)C[C@H]1O", "activity change, negative = inhibition": "0.128% (inactive)"}, {"smiles": "C#CCOC(=O)C1=CCCN(C)C1", "activity change, negative = inhibition": "6.89% (inactive)"}, {"smiles": "NC(CCP(=O)(O)O)C(=O)O", "note": "(stereo not given)", "activity change, negative = inhibition": "4.78% (inactive)"}, {"smiles": "C[N+]1(C)C2CCC1CC(OC(=O)C(CO)c1ccccc1)C2", "note": "(stereo not given)", "Potency": "inactive"}, {"smiles": "S=C(NC1CCCCC1)N1CCC(c2cnc[nH]2)CC1", "activity change, negative = inhibition": "12.7% (inactive)"}, {"smiles": "O=C(N[C@H]1CN2CCC1CC2)c1ccc(Cl)cc1", "activity change, negative = inhibition": "7.71% (inactive)"}, {"smiles": "CN1C2CCC1CC(OC(=O)c1cc(Cl)cc(Cl)c1)C2", "note": "(stereo not given)", "activity change, negative = inhibition": "10.4% (inactive)"}, {"smiles": "CCCN(CCC)C1CCc2ccc(O)cc2C1", "note": "(stereo not given)", "activity change, negative = inhibition": "2.88% (inactive)"}, {"smiles": "c1ccc2sc(C3(N4CCCCC4)CCCCC3)cc2c1", "activity change, negative = inhibition": "3.66% (inactive)"}, {"smiles": "CNCCc1ccc(O)c(O)c1", "activity change, negative = inhibition": "1.8% (inactive)"}]}]}
